From PubChem BioAssay (NCI)
Compounds without any hit were thinned out: in the full panel of roughly 83,000, 20% have a hit.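 For each line, cells grew in 96-well plates with the test compound present at a single concentration for 48 hours.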 Activity calls are given as the source filed them. How the source made its calls: active means growth percent below 10; inactive means the rest.

Assays:
Experiment in all cases: NCI-60 one-dose screen, 48 h (100 = growth as untreated, 0 = no growth, -100 = all killed)
Conditions in all cases: 10 µM unless noted
[1] = test system: SR leukemia
[2] = test system: RPMI-8226 leukemia
[3] = test system: OVCAR-8 ovarian
[4] = test system: OVCAR-5 ovarian
[5] = test system: OVCAR-4 ovarian
[6] = test system: SK-OV-3 ovarian
[7] = test system: IGROV1 ovarian
[8] = test system: OVCAR-3 ovarian
[9] = test system: HS 578T breast
[10] = test system: NCI/ADR-RES ovarian

Measured: growth

Cc1cc2nc3c4ccc(Br)cc4n(CCN(C)C)c3nc2cc1C
active: [1] -2.61% | [2] -30.4% | [7] 4.76%
inactive: [3] 21.6% | [4] 25.1% | [5] 12.3% | [6] 33.8% | [8] 21.1% | [9] 53.9% | [10] 17%

Nc1c(S(=O)(=O)O)cc2c3c(cccc13)C(=O)OC2=O
inactive: [1] 114% | [2] 106% | [3] 97.6% | [4] 118% | [5] 94% | [6] 110% | [7] 63.7% | [8] 95% | [9] 99.2% | [10] 93.8%

COc1c(Cl)c2c(c(OC)c1OC)-c1ccc(SC)c(=O)cc1[C@@H](NC(=O)OCC(F)(F)F)CC2
inactive: [3] 20% | [4] 35% | [5] 39.6% | [6] 48.2% | [7] 13.5% | [9] 12.1% | [10] 14.6%
active: [1] -0.191% | [2] 2.59% | [8] -14.2%

COc1ccc(-c2[nH][nH]c(=O)c2-c2nc3ccccc3s2)cc1
inactive: [1] 99.2% | [2] 99.4% | [3] 106% | [4] 105% | [5] 109% | [6] 106% | [7] 105% | [8] 110% | [9] 107% | [10] 97.7%

CC[C@]12C=CCN3CC[C@@]4(c5cc(NC(=O)CCC(=O)O[C@H]6CC[C@H]7[C@@H]8CCC9=CC(=O)CC[C@@H]9[C@H]8CC[C@]67C)c(OC)cc5N(C)[C@H]4[C@@](O)(C(=O)OC)[C@@H]1OC(C)=O)[C@@H]32
inactive: [1] 40% | [2] 54.6% | [3] 75.6% | [4] 96.1% | [5] 67% | [6] 104% | [7] 61.6% | [8] 80.8% | [9] 73.9% | [10] 80.1%

O=S(=O)(NCCNc1nccc(-c2c(-c3cccc(F)c3)nc3sccn23)n1)c1ccc(Br)cc1
active: [7] 8.47%
inactive: [1] 31.7% | [2] 58% | [3] 45.5% | [4] 83.6% | [5] 47% | [6] 77.3% | [8] 62.4% | [9] 63.6% | [10] 61.8%

O=C(c1ccccc1)N1N=C(c2ccc(-n3ccc(C(F)(F)F)n3)c(F)c2)CC1c1ccc[nH]1 (stereo not given)
inactive: [1] 104% | [2] 101% | [3] 104% | [4] 104% | [5] 116% | [6] 141% | [7] 108% | [8] 116% | [9] 107% | [10] 100%

CCc1ccc(CNc2ccc(N3CCOCC3)c(C(=O)O)c2)cc1
inactive: [1] 104% | [2] 109% | [3] 102% | [4] 99.9% | [5] 110% | [6] 103% | [7] 102% | [8] 104% | [9] 125% | [10] 98.6%

COc1cc2nc(-c3ccc(Cl)cc3)cc(OCCCN3CCCC3)c2cc1OC
inactive: [1] 14.5% | [2] 20.2% | [3] 56.2% | [4] 52.6% | [5] 58.2% | [6] 75.5% | [7] 34.5% | [8] 74.4% | [9] 68.6% | [10] 47.3%

CCCCOc1ccc(/C=N/Nc2cc(C)nc3ccc(Br)cc23)cc1
active: [1] -9.77% | [2] -15.9% | [3] -50.1% | [8] -53%
inactive: [4] 100% | [5] 44% | [6] 91.5% | [7] 10% | [9] 86.8% | [10] 83.8%

O=C(/C=C/c1ccc(F)cc1)c1ccc(NC(=O)N2CCN(c3cc4c(cc3F)c(=O)c(C(=O)O)cn4C3CC3)CC2)cc1
inactive: [1] 71.9% | [2] 98.6% | [3] 90.8% | [4] 96.9% | [5] 98.2% | [6] 99.4% | [7] 89.5% | [8] 97.6% | [9] 90.3% | [10] 100%

COc1cc(/C=N/NC(=O)c2cnn3c2NC(c2ccccc2)C3)ccc1OCc1ccccc1 (stereo not given)
active: [1] 0.0936% | [3] 2.7% | [5] -21.9% | [8] -63.4% | [9] -1.22%
inactive: [2] 43.7% | [4] 33.2% | [6] 18.9% | [7] 12.2% | [10] 35%

Fc1ccc2c(-c3cncn3CCc3ccccc3)c[nH]c2c1
inactive: [1] 96.3% | [2] 72.7% | [3] 97.7% | [4] 92.9% | [5] 60.7% | [6] 97.6% | [7] 77.4% | [8] 85.7% | [9] 67.3% | [10] 95.1%

CC(=O)c1ccc(NS(=O)(=O)c2cccc(C(=O)Nc3ccc(Br)cc3)c2)cc1
inactive: [1] 87.8% [25 µM] | [2] 22% [25 µM] | [3] 67.3% [25 µM] | [4] 89.2% [25 µM] | [5] 63.6% [25 µM] | [6] 66.5% [25 µM] | [7] 73.7% [25 µM] | [8] 70.9% [25 µM] | [9] 79.7% [25 µM] | [10] 48% [25 µM]

Cc1cc2nc3c4cc(C=O)ccc4n(CCN(C)C)c3nc2cc1C
active: [1] 3.27% | [2] -22.6% | [7] 5.83%
inactive: [3] 17.6% | [4] 22.5% | [5] 23.8% | [6] 26.8% | [8] 22.7% | [9] 51.6% | [10] 18.5%

C=C(C)[C@@H]1CC[C@]2(C(=O)N3CCN(C)CC3)CC[C@]3(C)[C@H](CC[C@@H]4[C@@]5(C)CC[C@H](O)C(C)(C)[C@@H]5CC[C@]43C)[C@@H]12
inactive: [6] 125%
active: [1] -19.9% | [2] -40.1% | [3] -55% | [4] -13.8% | [5] -79.6% | [7] -72.6% | [8] -94% | [9] -46.1% | [10] -42.7%

CC(=O)OC[C@]12CC[C@@H](C(=O)CBr)[C@@H]1[C@H]1CC[C@@H]3[C@@]4(C)CC[C@H](OC(C)=O)C(C)(C)[C@@H]4CC[C@@]3(C)[C@]1(C)CC2
inactive: [2] 91.4% | [3] 81.9% | [4] 102% | [5] 94% | [6] 90% | [8] 101% | [9] 101% | [10] 110%
active: [1] 4.82% | [7] -1.69%

COc1cc(/C(C)=C(\c2ccc(Cl)cc2)c2ccc(OCCN3CCCC3)cc2)ccc1F
inactive: [2] 14.7% | [3] 69.1% | [4] 74.8% | [5] 51.8% | [6] 108% | [7] 40.4% | [8] 63% | [9] 70.5% | [10] 69.9%
active: [1] -25.3%

COc1cccc(-c2nc3occn3c2-c2ccnc(NCCNS(=O)(=O)c3ccc(C(F)(F)F)cc3)n2)c1
inactive: [1] 96.6% | [2] 69.2% | [3] 90.8% | [4] 116% | [5] 83.7% | [6] 103% | [7] 80.6% | [8] 96.7% | [10] 99.4%
active: [9] -23.5%

COc1cc(NCCCCCNC(C)(C)C)c2ncccc2c1
active: [2] 7.94%
inactive: [1] 113% | [3] 102% | [4] 110% | [5] 22.6% | [6] 97% | [7] 37.2% | [8] 81.2% | [9] 88.3% | [10] 85.4%

Cc1ccc(-n2c3c(c(-c4ccccc4)c2-c2ccccc2)C2=NCCN2C=N3)cc1
inactive: [1] 80% | [2] 77.8% | [3] 75.2% | [4] 103% | [5] 78.5% | [6] 94.7% | [7] 62.6% | [8] 90.5% | [9] 94.8% | [10] 100%

COC(=O)C(OC(C)=O)C(OC(C)=O)c1ccc(OC)c(OC)c1 (stereo not given)
inactive: [1] 90.9% | [2] 103% | [3] 103% | [4] 108% | [5] 94.2% | [6] 110% | [7] 114% | [8] 104% | [9] 110% | [10] 94.1%

CCCCCC(=O)Oc1ccc(/C(=C(\C)c2ccccc2)c2ccc(OCCN3CCCCC3)cc2)cc1
inactive: [1] 30.5% | [2] 64.8% | [3] 89.2% | [4] 88.3% | [5] 82.9% | [6] 80.7% | [7] 90.4% | [8] 90.5% | [9] 75.6% | [10] 76.3%

C=C1C(=O)O[C@H]2[C@H]1CC/C(CNC(=O)CCc1ccc(OC)cc1)=C\CC[C@@]1(C)O[C@@H]21
inactive: [1] 14.3% | [2] 51.4% | [3] 39.2% | [4] 82% | [5] 80% | [6] 103% | [7] 61.7% | [8] 30.6% | [9] 86.4% | [10] 95.4%

CCCNC(=O)Oc1ccc(/C(=C(\C)c2ccccc2)c2ccc(OCCCN(C)C)cc2)cc1
inactive: [2] 63.4% | [3] 86.6% | [4] 80.5% | [5] 79.7% | [6] 71.9% | [7] 89.5% | [8] 83% | [9] 55.3% | [10] 77.7%
active: [1] 4.87%

COc1ccc(NC(N)=NCCCOc2ccc(F)cc2)cc1
inactive: [1] 93.6% | [2] 86% | [3] 94.1% | [4] 92.1% | [5] 70.1% | [6] 79.1% | [7] 67.7% | [8] 99.9% | [9] 113% | [10] 99%
